Data: the supplement of paper PMC12350171
Where a name gives a salt, the structure may show the parent alone. Unmarked numbers belong to inactive results.

Experiments:
Conditions in all cases: 20 µM
[1] = tested on: Haemophilus parainfluenzae; test: growth AUC normalised to DMSO control (fraction of control); higher = less growth inhibition, active = hit call of the paper
Procedure, shortened: (§1)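 Three biological replicates were carried out, with OD578 read hourly for 24 h. Before inoculation at a starting OD578 of 0.01, pathogens were passaged anaerobically twice; plates were pre-reduced mGAM containing 20 μM compound and 1% DMSO, sealed with breathable membranes, and the Haemophilus parainfluenzae medium carried added hemin and NAD. Area under each growth curve was calculated by the trapezoidal rule up to the exponential-to-stationary transition and normalised to DMSO controls on the same plate.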

[2] = tested on: Salmonella enterica typhimurium; test: as above
Procedure, shortened: as §1

Shigella flexneri = test: as above
Procedure, shortened: as §1

Vibrio cholerae = test: as above
Procedure, shortened: as §1

[3] = tested on: Yersinia pseudotuberculosis; test: as above
Procedure, shortened: as §1

P. vulgatus RND KO = test: growth AUC normalised to DMSO control (median) (fraction of control); higher = less growth inhibition, active = hit call of the paper
Procedure, shortened: (§2)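 Strains were passaged twice overnight without oxygen, then grown in mGAM in 96-well plates with each approved-drug library compound at 20 μM and 1% DMSO, starting at OD578 0.01. OD578 was read hourly for 24 h inside an anaerobic incubator. Curves were truncated at entry into stationary phase, and the trapezoidal-rule area under the curve was normalised to same-plate vehicle wells. The value is the median across three biological replicates.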

P. vulgatus WT = test: as above
Procedure, shortened: as §2

[4] = tested on: S. enterica typhimurium WT; test: as above
Procedure, shortened: as §2

[5] = tested on: S. enterica typhimurium tolC KO; test: as above
Procedure, shortened: as §2
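Wherever growth AUC normalised to DMSO control (median) is given: active when median AUC fell below 0.1.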

Compound: CCN(C)C(=O)Oc1cccc([C@H](C)N(C)C)c1 [Rivastigmine]
- growth AUC normalised to DMSO control [1]: 1.13
- growth AUC normalised to DMSO control [2]: 1.04
- growth AUC normalised to DMSO control (Shigella flexneri): 1.02
- growth AUC normalised to DMSO control (Vibrio cholerae): 1.11
- growth AUC normalised to DMSO control [3]: 1.04
- growth AUC normalised to DMSO control (P. vulgatus RND KO): 1.01
- growth AUC normalised to DMSO control (P. vulgatus WT): 1.03
- growth AUC normalised to DMSO control [4]: 1.01
- growth AUC normalised to DMSO control [5]: 1.02

Compound: NC(=O)C[S+]([O-])C(c1ccccc1)c1ccccc1 (stereo not drawn) [Modafinil]
- growth AUC normalised to DMSO control [1]: 1
- growth AUC normalised to DMSO control [2]: 0.994
- growth AUC normalised to DMSO control (Shigella flexneri): 0.982
- growth AUC normalised to DMSO control (Vibrio cholerae): 0.998
- growth AUC normalised to DMSO control [3]: 0.998
- growth AUC normalised to DMSO control (P. vulgatus RND KO): 1
- growth AUC normalised to DMSO control (P. vulgatus WT): 0.993
- growth AUC normalised to DMSO control [4]: 1
- growth AUC normalised to DMSO control [5]: 0.976

Compound: CN[C@@H]1C[C@@H](c2ccc(Cl)c(Cl)c2)c2ccccc21 [Indatraline hydrochloride]
- growth AUC normalised to DMSO control [1]: 1.04
- growth AUC normalised to DMSO control [2]: 1.02
- growth AUC normalised to DMSO control (Shigella flexneri): 1.05
- growth AUC normalised to DMSO control (Vibrio cholerae): 1
- growth AUC normalised to DMSO control [3]: 1.02
- growth AUC normalised to DMSO control (P. vulgatus RND KO): 0.973
- growth AUC normalised to DMSO control (P. vulgatus WT): 1.08
- growth AUC normalised to DMSO control [4]: 0.996
- growth AUC normalised to DMSO control [5]: 0.95

Compound: Oc1ccc2c3c1O[C@H]1[C@@H](O)CC[C@@]4(O)[C@@H](C2)N(CC2CCC2)CC[C@]314 [Nalbuphine hydrochloride]
- growth AUC normalised to DMSO control [1]: 0.982
- growth AUC normalised to DMSO control [2]: 0.984
- growth AUC normalised to DMSO control (Shigella flexneri): 0.974
- growth AUC normalised to DMSO control (Vibrio cholerae): 0.984
- growth AUC normalised to DMSO control [3]: 0.905
- growth AUC normalised to DMSO control (P. vulgatus RND KO): 0.997
- growth AUC normalised to DMSO control (P. vulgatus WT): 0.966
- growth AUC normalised to DMSO control [4]: 0.988
- growth AUC normalised to DMSO control [5]: 0.995

Compound: CC(C)c1cccc(C(C)C)c1O [Propofol]
- growth AUC normalised to DMSO control [1]: 0.988
- growth AUC normalised to DMSO control [2]: 1.01
- growth AUC normalised to DMSO control (Shigella flexneri): 1.01
- growth AUC normalised to DMSO control (Vibrio cholerae): 1.01
- growth AUC normalised to DMSO control [3]: 0.985
- growth AUC normalised to DMSO control (P. vulgatus RND KO): 1.05
- growth AUC normalised to DMSO control (P. vulgatus WT): 1.05
- growth AUC normalised to DMSO control [4]: 1.01
- growth AUC normalised to DMSO control [5]: 0.993

Compound: C[C@]12CC[C@H]3[C@@H](CCC4=CC(=O)CC[C@@H]43)[C@@H]1CC[C@@H]2O [Nandrolone]
- growth AUC normalised to DMSO control [1]: 1.99
- growth AUC normalised to DMSO control [2]: 0.995
- growth AUC normalised to DMSO control (Shigella flexneri): 0.981
- growth AUC normalised to DMSO control (Vibrio cholerae): 0.967
- growth AUC normalised to DMSO control [3]: 0.981
- growth AUC normalised to DMSO control (P. vulgatus RND KO): 0.999
- growth AUC normalised to DMSO control (P. vulgatus WT): 1.03
- growth AUC normalised to DMSO control [4]: 1.01
- growth AUC normalised to DMSO control [5]: 0.981

Compound: CC(C)(C)NCC(O)c1ccccc1Cl (stereo not drawn) [Tulobuterol hydrochloride]
- growth AUC normalised to DMSO control [1]: 1
- growth AUC normalised to DMSO control [2]: 1
- growth AUC normalised to DMSO control (Shigella flexneri): 1.01
- growth AUC normalised to DMSO control (Vibrio cholerae): 1.03
- growth AUC normalised to DMSO control [3]: 0.893
- growth AUC normalised to DMSO control (P. vulgatus RND KO): 0.991
- growth AUC normalised to DMSO control (P. vulgatus WT): 1.01
- growth AUC normalised to DMSO control [4]: 0.99
- growth AUC normalised to DMSO control [5]: 1.01

Compound: CN1CCN(C(=O)OC2c3nccnc3C(=O)N2c2ccc(Cl)cn2)CC1 (stereo not drawn) [Zopiclone]
- growth AUC normalised to DMSO control [1]: 1.01
- growth AUC normalised to DMSO control [2]: 0.996
- growth AUC normalised to DMSO control (Shigella flexneri): 1
- growth AUC normalised to DMSO control (Vibrio cholerae): 0.998
- growth AUC normalised to DMSO control [3]: 0.996
- growth AUC normalised to DMSO control (P. vulgatus RND KO): 0.999
- growth AUC normalised to DMSO control (P. vulgatus WT): 1.01
- growth AUC normalised to DMSO control [4]: 0.994
- growth AUC normalised to DMSO control [5]: 0.999

Compound: C#C[C@]1(O)CC[C@H]2[C@@H]3CCC4=CC(=O)CC[C@]4(C)[C@H]3CC[C@@]21C [Ethisterone]
- growth AUC normalised to DMSO control [1]: 1.02
- growth AUC normalised to DMSO control [2]: 1.01
- growth AUC normalised to DMSO control (Shigella flexneri): 1.02
- growth AUC normalised to DMSO control (Vibrio cholerae): 1.02
- growth AUC normalised to DMSO control [3]: 1
- growth AUC normalised to DMSO control (P. vulgatus RND KO): 1.05
- growth AUC normalised to DMSO control (P. vulgatus WT): 1.04
- growth AUC normalised to DMSO control [4]: 1.02
- growth AUC normalised to DMSO control [5]: 0.998

Compound: CN(C)[C@@H]1C(=O)C(C(N)=O)=C(O)[C@@]2(O)C(=O)C3=C(O)c4c(O)cccc4[C@@](C)(O)[C@H]3[C@H](O)[C@@H]12 [Oxytetracycline dihydrate]
- growth AUC normalised to DMSO control [1]: 0.0523 (active)
- growth AUC normalised to DMSO control [2]: 0.00147 (active)
- growth AUC normalised to DMSO control (Shigella flexneri): 0.015 (active)
- growth AUC normalised to DMSO control (Vibrio cholerae): 0.0278 (active)
- growth AUC normalised to DMSO control [3]: 0.0752 (active)
- growth AUC normalised to DMSO control (P. vulgatus RND KO): 0.00913 (active)
- growth AUC normalised to DMSO control (P. vulgatus WT): 0.0112 (active)
- growth AUC normalised to DMSO control [4]: 0.0149 (active)
- growth AUC normalised to DMSO control [5]: 0.00753 (active)

Compound: CC(=O)OCC(=O)[C@H]1CC[C@H]2[C@@H]3CC[C@H]4C[C@H](O)CC[C@]4(C)[C@H]3C(=O)C[C@]12C [Alfadolone acetate]
- growth AUC normalised to DMSO control [1]: 1.26
- growth AUC normalised to DMSO control [2]: 1.01
- growth AUC normalised to DMSO control (Shigella flexneri): 0.99
- growth AUC normalised to DMSO control (Vibrio cholerae): 0.987
- growth AUC normalised to DMSO control [3]: 0.992
- growth AUC normalised to DMSO control (P. vulgatus RND KO): 1.04
- growth AUC normalised to DMSO control (P. vulgatus WT): 1.05
- growth AUC normalised to DMSO control [4]: 1.01
- growth AUC normalised to DMSO control [5]: 0.941

Compound: CC(C)C[C@H]1C(=O)N2CCC[C@H]2[C@]2(O)O[C@](NC(=O)[C@@H]3C=C4c5cccc6[nH]c(Br)c(c56)C[C@H]4N(C)C3)(C(C)C)C(=O)N12 [Bromocryptine mesylate]
- growth AUC normalised to DMSO control [1]: 1
- growth AUC normalised to DMSO control [2]: 1
- growth AUC normalised to DMSO control (Shigella flexneri): 0.996
- growth AUC normalised to DMSO control (Vibrio cholerae): 0.996
- growth AUC normalised to DMSO control [3]: 1.03
- growth AUC normalised to DMSO control (P. vulgatus RND KO): 1.01
- growth AUC normalised to DMSO control (P. vulgatus WT): 1.03
- growth AUC normalised to DMSO control [4]: 1.02
- growth AUC normalised to DMSO control [5]: 0.994
